Hits are enriched below; roughly 19% of the tested compounds scored in any of these assays.
HT1080 IDH1KD tx: toxicity to HT-1080 IDH1 knockdown cells (counter line); HT-1080 IDH1 knockdown viability, ATP luminescence, 48 h; Potency, µM (series often up to 46.1 µM), for inactives: top-dose activity, negative = toxicity, most hits filed as cytotoxic; 360,000 compounds, 2% hits;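 also: potency is read from the fitted curve at half-maximal effect; 0% = DMSO wells and -100% = cell-free medium wells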
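Knockdown cells (IDH1KD HT-1080) received compounds 2 h after plating at 750 cells/well and were kept 48 h at 37 °C in 5% FBS RPMI. A CellTiter-Glo luminescence read gave % activity for curve fitting.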
HT1080-NT tox: kills 2HG-producing HT-1080-NT fibrosarcoma cells | HT-1080-NT fibrosarcoma viability, CellTiter-Glo ATP luminescence, 48 h | Potency, µM (highest dose often 46.1 µM), inactives show top-dose activity, negative = less viability, most hits filed as cytotoxic | 360,000 compounds, 1.6% hits | AID 686970;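 also: NT is the 2HG producing partner of a matched IDH1 knockdown line; potency is read from the fitted curve at half-maximal effect; 0% = DMSO-treated cells and -100% = media-only wells without cells; nearly all actives have a fitted effect of over 55% in size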
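Read-out is CellTiter-Glo luminescence after 10 minutes at room temperature, following 48 hours' compound treatment of HT-1080-NT cells (750 cells/well, RPMI, 5% FBS, 37 degrees C).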
ELG1 DNA repair: ELG1-dependent DNA repair inhibition | HEK293T ELG1-luciferase reporter, luminescence, 16 h; DNA damage induced by 5-fluorouridine | Potency, µM (highest dose often 46.1 µM), for inactives: at the top dose activity change, negative = inhibition, actives largely listed as inhibitors | 330,000 compounds, 2.3% hits; also: potency is read from the fitted curve at half-maximal effect; nearly all actives have a fitted effect of over 55% in size
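Quantitative HTS, concentration-response format. 2,000 cells/well co-treated with 5-fluorouridine and compound, 16 hr in 5% CO2 at 37 °C; ONE-Glo luminescence read after 30 min.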
DT40 TDP1 CPT: growth inhibition of DT40 Tdp1-/-;hTDP1 cells with camptothecin (screen for TDP1 inhibitors); 420,000 compounds, 12% hits; AID 686979; Potency, µM (doses to about 46.2 µM), for inactives: at the highest dose activity change, negative = growth inhibition, actives largely listed as inhibitors; chicken DT40 Tdp1-/-;hTDP1 cells + 20 nM CPT, ATP luminescence, 48 h; also: potency is read from the fitted curve at half-maximal effect; nearly all actives have a fitted effect of over 55% in size
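Cell growth measured by CellTiter-Glo luminescence after a minimum 48 h, 37 C compound exposure with 20 nM CPT in Tdp1-knockout DT40 cells stably expressing hTDP1, seeded 400/well; qHTS titration format.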
TDP1 cell noCPT: qHTS for Inhibitors of human tyrosyl-DNA phosphodiesterase 1 (TDP1): qHTS in cells in absence of CPT; DT40 Tdp1-/- hTDP1 cells, no CPT, ATP luminescence, 48 h; Potency, µM (highest dose often 46.2 µM), without a hit: at the highest dose activity change, negative = growth inhibition, most hits filed as inhibitors; AID 686978, 2013; 420,000 compounds, 15% hits; also: potency is read from the fitted curve at half-maximal effect; nearly all actives have a fitted effect of over 55% in size
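Chicken DT40 Tdp1-/- cells stably complemented with human TDP1 were seeded at 400 cells/well with DMSO in place of 20 nM camptothecin. After compound pinning, cells grew at least 48 hr at 37 °C; viability read by CellTiter-Glo luminescence.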
IL1B secr inh: inflammasome signaling inhibition, IL-1 beta readout; 360,000 compounds, 4.7% hits; THP-1 LPS/ATP IL-1B secretion, AlphaLISA, 16 h; hits give low values; activity change, % at 57.5 µM; in the data active = activity change below about -50%; inconclusive = mostly about -30% to -49%
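THP-1 cells pretreated 1 hr with compounds (up to 57.5 uM final), then stimulated with LPS (250 ng/mL final) plus ATP (1.25 mM final); secreted IL-1B measured by AlphaLISA after 16 hr, decreased signal indicating inhibition.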
Starred values were filed as active, the others as inactive; u = inconclusive; x = no result shown; [ ] = remark or other dose. Unless noted, calls follow the shape of the dose curve; as a rule, active = well fitted curve in the direction sought with a large enough effect; inconclusive = small, poorly fitted or top-dose-only effect, or another doubt; inactive = no such curve, though single readings can be large; an effect the other way counts as inactive or inconclusive. Unless noted, % is scaled to controls: 0 for no effect and ±100 for the full control effect.

SMILES	HT1080 IDH1KD tx	HT1080-NT tox	ELG1 DNA repair	DT40 TDP1 CPT	TDP1 cell noCPT	IL1B secr inh
CCCC(=O)N(C)c1ccc(/C=C2\C=Cc3ccccc32)cc1	x	x	x	3.2µM*	2.2µM*	x
COc1ccc(Nc2nc(-c3cccs3)nc3ccccc23)cc1	u	u	u	u	23µM*	-3
CC(C)(O)C#Cc1ccc(C(=O)NCCN2Cc3ccccc3OC(c3ccccc3F)C2)o1 (stereo unspecified)	x	x	x	10%[9.04 µM]	-28%	x
CCNc1nc2c(cnn2C)c(=O)[nH]1	-14%	-4%	x	4%	-7%	6
O=C(O)CSCC(=O)N1CCN(c2ccnc3cc(Cl)ccc23)CC1	8%	6%	12%	3%	8%	1
COc1ccc(S(=O)(=O)N(C)C)cc1NC(=O)Cc1cccs1	1%	1%	9%	-1%	0%	-4
CN(C)c1ccc(C=O)cc1Cl	x	x	x	2%	-10%	x
O=C(CC(SCCO)c1ccc2c(c1)OCO2)c1cccs1 (stereo unspecified)	u	u	u	12µM*	12µM*	-75*
Cc1cccc(-c2nc3ccccc3c(=O)n2NC(=S)N(C)C)c1	0%	0%	9%	9.2µM*	8.2µM*	-2
CS(=O)(=O)N1CCN(c2ccccc2NC(=O)c2ccc([N+](=O)[O-])o2)CC1	-19%	-4%	23µM*	3.7µM*	8.2µM*	u
CN(C(=O)c1ccc(NC(=O)Cc2cccc(NC(=O)C3CCCN(C(=O)CCc4ccccc4)C3)c2)cc1)C1CC1 (stereo unspecified)	-6%	0%	x	u	u	8
CCn1cc(CN2CCC(n3nccc3NC(=O)c3cccc(F)c3)CC2)cn1	6%	-2%	1%	4%	-6%	14
COc1ccccc1-c1c(NC(=O)C(C)C)n(C)c2ccccc2c1=O	13%	12%	1%	u	-9%	13
Cc1ccc(CNC(=O)CSc2ccc(-c3sc(-c4ccccc4)nc3C)nn2)cc1	x	x	x	-26%	-24%	x
CCOC(=O)c1ccc(NC(=O)C(CC)Sc2nc3ccncc3[nH]2)cc1 (stereo unspecified)	x	x	x	u	-35%	x
CCOC(=O)[C@]12CCC=C1N(CCC1=CCCCC1)C(=O)[C@H](CC(=O)N1CCC(c3ccccc3)CC1)C2	u	u	x	u	18µM*	-3
N#Cc1c(C(F)(F)F)cc(Cc2ccccc2)nc1SCC(=O)NCC(=O)O	21%	15%	x	12%	-12%	1
COc1cccc(C(=O)NCC(=O)OCc2ccc(F)cc2Cl)c1	15%	15%	14%	-7%	-13%	0
CC(=O)N1CCc2cc(S(=O)(=O)NCCC(=O)NC3CCCc4ccccc43)ccc21 (stereo unspecified)	-12%	1%	13µM*	-15%	-15%	0
C[C@@H]1CN([C@@H](C)CO)C(=O)c2cc(-c3ccccc3F)cnc2O[C@H]1CN(C)Cc1cccc(F)c1	-7%	-13%	x	u	23µM*	-22
COc1cc(C(=O)NCC(c2cccs2)N(C)C)cc(Cl)c1OC(C)C (stereo unspecified)	-18%	-7%	u	u	21µM*	-6
CCN(CC)C(=O)Cn1c(=O)n(CCCC(=O)NCc2ccccc2)c(=O)c2sccc21	4%	1%	7%	-12%	-8%	-15
O=C(N/N=C/c1cccs1)c1n[nH]c2c1CCCC2	15µM*	21µM*	u	u	21µM*	-26
CCCCCCCCN1C(=O)[C@H](CC(=O)NCc2cccs2)C[C@@]2(C(=O)OC)CCCCC=C12	u	u	x	16µM*	15µM*	-22
COc1ccc(CNC(=O)C(c2ccccc2F)N(C(=O)c2csnn2)C2CC2)cc1 (stereo unspecified)	20%	0%	u	21µM*	u	-7
SMILES	HT1080 IDH1KD tx	HT1080-NT tox	ELG1 DNA repair	DT40 TDP1 CPT	TDP1 cell noCPT	IL1B secr inh
Cc1noc(C)c1-c1nc(Nc2ccc(F)cc2)c2ccccc2n1	x	x	x	-16%	2%	x
CCC(=O)N1CCc2cc(CNC(=O)c3cccc(N(C)C)c3)ccc21	x	x	x	-7%	-26%	x
CCOC(=O)C1CCCN(C(=O)Cn2ncc3c4ccccc4n(Cc4ccc(F)cc4)c3c2=O)C1 (stereo unspecified)	x	x	x	23µM*	15µM*	x
COc1cccc(/C=N/Nc2ccnc(=O)[nH]2)c1O	u	u	-11%	0.023µM*	0.065µM*	127
N#Cc1c(Cl)cccc1Oc1ccc(S(=O)(=O)Nc2ccccc2)cc1	-4%	-24%	-12%	1%	u	x
COc1ccc(S(=O)(=O)NCc2cccnc2)cc1	1%	-5%	-4%	-18%	3%	29
CS(=O)(=O)c1ccc(C(O)C(CO)NC(=O)C(Cl)Cl)cc1 (stereo unspecified)	x	x	x	u	1.6µM*	x
Cc1ccccc1C(=O)NCC(=O)OC(C)C(=O)Nc1cccc(S(=O)(=O)N2CCOCC2)c1 (stereo unspecified)	-4%	-1%	1%	-15%	-25%	13
Cc1ccc(S(=O)(=O)N(C)CC(=O)NNC(=O)CCS(=O)(=O)c2ccccc2)cc1	5%	10%[9.24 µM]	u	0%	-1%	25
Fc1cccc2sc(Nc3nnc(-c4ccco4)o3)nc12	-30%	-24%	u	u	23µM*	30
O=[N+]([O-])c1cc(F)c(N2CCCCC2)cc1N1CCOCC1	-4%	6%	-1%	u	-24%	0
O=C(N/N=C/c1coc2ccc(Cl)cc2c1=O)c1ccncc1	-1%	-7%	16µM*	u	u	-7
O=[N+]([O-])c1ccccc1Nc1c2ccccc2nc2ccccc12	u	-27%	-13%	21µM*	u	7
O=C(O)c1cc(-c2ccc(/C=C3\NC(=O)N(c4ccccc4)C3=O)o2)ccc1Cl	1%	-1%	27%	u	4.1µM*	0
Cc1cc(NC(=O)CSc2nnc(-c3ccccc3)c(-c3ccccc3)n2)no1	5.2µM*	2.9µM*	u	3.7µM*	5.2µM*	-3
CCCCCCCCCCCCC/C=C/[C@@H](O)[C@H](CO)NC(=O)CCCCCCCCCCCCCCC	x	x	x	-4%[4.12 µM]	0%[4.12 µM]	x

Source: PubChem BioAssay
